{"source": "the supplement of paper PMC7366291", "note": "Counter-ions that a name gives are not always drawn. ± gives the standard deviation of the averaged measurements.", "data": [{"tested_on": "Danio rerio Tg(wt1b:EGFP) embryo, pronephros", "assay": "pronephric angle neck segment to proximal convoluted tubule (mean of left and right), fold change vs DMSO control; higher = larger pronephric angle", "conditions": "25 µM; exposure: 24-48 hpf", "how_it_was_run": "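Using a Fiji macro, distances and angles were calculated from 16 reference points set by hand on maximum projections of pronephroi imaged dorsally (470 nm, 10 z-slices) in agarose-filled 96-well plates. The dechorionated Tg(wt1b:EGFP) zebrafish embryos had received 25 μM compound in 0.5% DMSO in HEPES-buffered E3 with 0.003% PTU from 24 to 48 hpf at 28.5°C. Values more than 2 SD from a feature's mean were excluded. Each feature appears as a fold change over the mean of DMSO-treated embryos from the same day.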", "values": [{"smiles": "CC(=O)O[C@]1(C(C)=O)CC[C@H]2[C@@H]3C=C(C)C4=CC(=O)CC[C@@H]4[C@H]3CC[C@@]21C", "note": "[Nomegestrol acetate]", "pronephric angle neck segment": "1.131 ± 0.0084"}, {"smiles": "CC1=Nc2ccc(Cl)cc2S(=O)(=O)N1", "note": "[Diazoxide]", "pronephric angle neck segment": "0.942 ± 0.035"}, {"smiles": "O=C1NCCN1CCN1CCC(c2cn(-c3ccc(F)cc3)c3ccc(Cl)cc23)CC1", "note": "[Sertindole]", "pronephric angle neck segment": "0.949 ± 0.071"}, {"smiles": "O=C1NCC2(CCN(CCc3ccccc3)CC2)O1", "note": "[Fenspiride hydrochloride]", "pronephric angle neck segment": "1.09 ± 0.038"}, {"smiles": "CC(C)Oc1ccc2c(=O)c(-c3ccccc3)coc2c1", "note": "[Ipriflavone]", "pronephric angle neck segment": "1.06 ± 0.028"}, {"smiles": "Nc1c2c(nc3ccccc13)CCCC2", "note": "[Tacrine hydrochloride]", "pronephric angle neck segment": "1.03 ± 0.042"}, {"smiles": "COc1ccccc1N1CCN(CCCNc2cc(=O)n(C)c(=O)n2C)CC1", "note": "[Urapidil hydrochloride]", "pronephric angle neck segment": "1.02 ± 0.025"}, {"smiles": "O=C(N/N=C/c1ccc([N+](=O)[O-])o1)c1ccc(O)cc1", "note": "[Nifuroxazide]", "pronephric angle neck segment": "0.964 ± 0.028"}]}]}
